Compound activity (PubChem)
Most compounds without a hit are left out; they make up all but 0.9% or so of the library.
SRC2 TRFRET art = TR-FRET signal artefacts, primary screen, artefact control for PPARgamma SRC-2 agonist project, biochemical; TR-FRET ratio at 8 µM; actives 0.4% (n = 200,000); AID 1049, 2008; TR-FRET artefact counter-screen; active compounds read high
PPARg SRC-2 ag = agonists of PPARg-SRC-2 recruitment, primary screen, biochemical, HTS; Peroxisome proliferator-activated receptor gamma (Homo sapiens), P37231; PPARgamma LBD-SRC-2 recruitment; activation, % at 8 µM; actives 0.34% (n = 200,000); AID 1032, 2008; in the data active = activation above about 22%;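 also: 0% = vehicle and 100% = reference agonist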
Target sequence (P37231 whole entry, looked up, the tested form may be a part): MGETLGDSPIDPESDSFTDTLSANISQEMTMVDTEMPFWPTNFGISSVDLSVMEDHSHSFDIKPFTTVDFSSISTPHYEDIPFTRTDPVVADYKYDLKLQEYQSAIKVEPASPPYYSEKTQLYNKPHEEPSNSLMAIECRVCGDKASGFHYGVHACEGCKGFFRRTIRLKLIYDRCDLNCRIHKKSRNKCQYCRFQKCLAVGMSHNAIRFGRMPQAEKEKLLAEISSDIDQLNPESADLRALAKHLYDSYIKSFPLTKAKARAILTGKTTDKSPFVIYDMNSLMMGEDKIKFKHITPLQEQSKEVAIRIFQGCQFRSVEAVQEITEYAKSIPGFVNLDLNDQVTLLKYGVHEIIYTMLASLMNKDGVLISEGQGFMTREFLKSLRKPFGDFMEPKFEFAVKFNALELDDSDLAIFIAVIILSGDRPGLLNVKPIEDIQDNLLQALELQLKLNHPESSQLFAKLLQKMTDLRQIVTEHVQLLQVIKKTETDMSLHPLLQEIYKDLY
PPARg SRC3 recr = PPARgamma agonists recruiting SRC-3 coactivator, primary screen, biochemical. biochemical PPARgamma/SRC-3 coactivator recruitment assay. activation, % at 8 µM. actives 0.26% (n = 200,000). AID 731, 2007; in the data active = activation above about 23%;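 also: 0% = DMSO and 100% = reference agonist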
SRC1 TRFRET art = TR-FRET detection interference compounds, primary screen, artefact control for PPARgamma SRC-1 recruitment agonists, biochemical, TR-FRET emission ratio. TR-FRET detection artefact counter-screen; active compounds read high. actives 0.34% (n = 99,000). TR-FRET ratio at 8 µM; in the data active = TR-FRET ratio above about 2300
SRC3 TRFRET art = TR-FRET detection interference compounds, artefact control for PPARgamma SRC-3 recruitment agonists, biochemical, TR-FRET ratio; AID 1048, 2008; TR-FRET ratio at 8 µM; actives 0.39% (n = 99,000); TR-FRET artefact counter-screen, PPARgamma/SRC-3 format; active compounds read high
PPARg SRC1 recr = PPARgamma agonists recruiting SRC-1 coactivator, primary screen, biochemical; Peroxisome proliferator-activated receptor gamma (Homo sapiens), P37231; PPARgamma-SRC-1 coactivator recruitment biochemical assay; activation, % at 8 µM; actives 0.41% (n = 200,000); AID 631, 2007; in the data active = activation above about 19%;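 also: 0% = DMSO and 100% = reference agonist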
Active calls of the source: *; nt = no result given. Rule as the data show it, unless noted: active = TR-FRET ratio above about 2000; inactive = the rest.

SMILES	SRC2 TRFRET art	PPARg SRC-2 ag	PPARg SRC3 recr	SRC1 TRFRET art	SRC3 TRFRET art	PPARg SRC1 recr
COc1cccc(Nc2nnc(SCC3CCCCO3)s2)c1 (configuration not stated)	2017*	-1	7	1883	1663	-4
CN1c2ccsc2/C(=N/Nc2ccccc2)CS1(=O)=O	2054*	13	7	2232	1742	0
NC(=O)c1cccc2c(=O)oc3ccccc3c12	1531	9	8	nt	nt	11
O=C1C(=O)c2ccc(-c3ccccc3)cc2-c2ccccc21	1525	-3	-3	nt	nt	1
O=C(c1ccc(Nc2cccc(C(F)(F)F)c2)nc1)N1CCCC1	1376	-5	7	nt	nt	0
O=C(CSc1ncnc2c1oc1ccccc12)NCC1CCCO1 (configuration not stated)	3902*	110*	131*	nt	nt	95*
COC(=O)CN(n1cnnc1)S(=O)(=O)c1ccc(C)cc1	1568	5	-5	nt	nt	0
O=S(=O)(/C=C/c1ccccc1)N1CCN(c2nc(-c3cccnc3)nc3ccccc23)CC1	1899	7	7	2657*	2270*	5
CCOc1ccc(NC(=S)Nc2ccc3nsnc3c2)cc1	1676	9	13	2443*	2027	15
COc1ccc(C(=O)N=c2sc3ccccc3n2C)cc1OC	1578	-2	4	4952*	1605	168*
Cc1csc(NC(=O)CSc2nnc(NC(=O)C3CC(=O)N(c4ccccc4)C3)s2)n1 (configuration not stated)	1627	15	6	2325*	1413	2
CCN(C(=O)COC(=O)c1cc(-c2ccccc2)nc2ccc(Br)cc12)C1CCS(=O)(=O)C1 (configuration not stated)	1887	4	10	2327*	2241*	16
COc1ccc(-n2cc(CNCCc3cnc[nH]3)c(-c3cccc(F)c3)n2)cc1	1338	-10	-3	1758	1421	-4
COc1ccc(OCC(=O)Nc2cc(-c3nn(C)c(=O)c4ccccc34)ccc2OC)cc1	1425	4	-4	nt	nt	38*
CN(C)c1ccc(-c2nn3c(-c4ccc(Cl)cc4Cl)nnc3s2)cc1	1484	5	-3	1837	1563	3
O=C(Cc1nc2ccccc2[nH]c1=O)c1ccccc1	1531	5	8	1925	1680	22*
CCn1c(-c2nn(C)cc2Cl)n[nH]c1=S	1771	5	-1	2020	1469	0
O=c1c2cc(N3CCOCC3)ccc2[nH]c(=S)n1Cc1ccc(Cl)cc1	1524	0	-6	nt	nt	-2
NS(=O)(=O)c1ccc(CNC(=S)Nc2ccc(F)c(Cl)c2)cc1	1378	5	-1	1672	1772	2
Cc1c(C(=O)Nc2c(F)cccc2F)sc2ncnc(N3CCN(c4ccccc4)CC3)c12	1813	5	3	2137	2183*	4
CCCCn1c(-c2cc(Cl)ccc2OC)n[nH]c1=S	1787	22*	19	nt	nt	14
OC1(c2ccc(Br)cc2)CN(c2ccccc2)C2=[N+]1CCS2 (configuration not stated)	1571	3	8	1718	2102*	4
Cc1ccc(/C=N/NC(=O)Cn2cncn2)cc1	1421	-6	-1	1536	1521	-6
CCOC(=O)c1sc(=NC(=O)COc2ccc(Cl)cc2)n(C)c1C	1448	5	3	1669	1434	-3
CCCN(CC1CC1)C(=S)Nc1ccccc1F	1685	7	4	1831	1454	6
SMILES	SRC2 TRFRET art	PPARg SRC-2 ag	PPARg SRC3 recr	SRC1 TRFRET art	SRC3 TRFRET art	PPARg SRC1 recr
CCC1CCCCN1C(=O)CSc1nnc(-c2ccc(OC)cc2)o1 (configuration not stated)	1364	5	15	nt	nt	-2
CCCCCCC1CCC(C(=O)Nn2c(C)nc3ccccc3c2=O)CC1 (configuration not stated)	1723	22*	-4	nt	nt	5
COc1ccc2nc(SCC(=O)N3CCN(c4ccc(F)cc4)CC3)c(C#N)cc2c1	2728*	13	7	nt	nt	12
CNC(=S)N1N=C(c2ccc(C)cc2)CC1c1ccc(Br)cc1 (configuration not stated)	2002*	6	2	nt	nt	4
CCOc1ccc(N(CC(=O)NCC2CCCO2)S(=O)(=O)c2ccc(SC)cc2)cc1 (configuration not stated)	1530	-3	-4	nt	nt	7
CCOc1cc(CNc2ccc(N3CCN(C(C)=O)CC3)cc2)cc(Br)c1OC	1693	22*	10	2072	1823	9
Cc1cc(C(=O)COC(=O)CNS(=O)(=O)c2ccc3ccccc3c2)c(C)n1-c1ccccc1	1766	6	2	1884	1624	3
O=C1C(Cl)=C(Nc2cccc(O)c2)C(=O)N1Cc1ccccc1	1488	0	-4	1644	1438	-9
O=C(NNS(=O)(=O)c1ccccc1[N+](=O)[O-])c1cccc([N+](=O)[O-])c1	1385	6	0	1634	1688	-6
O=C(NCc1ccco1)C(=O)N1CCCC1	1734	-2	-1	1523	1527	9
[O-]/C(=C(\C(=S)Nc1ccccc1F)[n+]1ccccc1)c1ccc(-c2ccccc2)cc1	1913	9	1	2348*	1857	1
CCOc1nc(-c2ccccc2)ccc1-c1noc(-c2cccs2)n1	1549	3	-5	nt	nt	34*
Cc1cc([N+](=O)[O-])ccc1N=Nc1c(N)[nH]n(-c2ccccc2)c1=O	1291	3	6	2323*	1687	-2
Cc1ccc(C2(c3noc(CN(C)CCCN4CCOCC4)n3)CCCC2)cc1	1464	-4	0	1903	1594	12
COc1cc(S(=O)(=O)NCCCN2CCOCC2)ccc1-n1cnnn1	1740	4	7	1916	1457	-4
Cc1ccc(Sc2cnn(-c3ccccc3)c(=O)c2Cl)cc1	2023*	19	7	nt	nt	9
Cc1cccn2cc(-c3c[nH]c4ccccc34)nc12	1734	0	6	2206	1746	16
